# Measured values taken from paper PMC7862700, “An all-to-all approach to the identification of sequence-specific readers for epigenetic DNA modifications on cytosine”.
# Key:
# Assay in all cases: DAPPL (digital affinity profiling via proximity ligation, sequencing); 10 mM Tris-HCl pH 7.5, 50 mM NaCl, 1 mM DTT, 4% glycerol, room temperature, 30 min; GST-TFs on glutathione beads, 16-mer random dsDNA library, 0.1% formaldehyde crosslink after washing; high values mean tight binding
# [1] = target: T1, FEV (Homo sapiens, UniProt Q99581 1-238); details: protein: recombinant; tags: N-terminal GST; dsDNA, one strand shown
# T1 sequence: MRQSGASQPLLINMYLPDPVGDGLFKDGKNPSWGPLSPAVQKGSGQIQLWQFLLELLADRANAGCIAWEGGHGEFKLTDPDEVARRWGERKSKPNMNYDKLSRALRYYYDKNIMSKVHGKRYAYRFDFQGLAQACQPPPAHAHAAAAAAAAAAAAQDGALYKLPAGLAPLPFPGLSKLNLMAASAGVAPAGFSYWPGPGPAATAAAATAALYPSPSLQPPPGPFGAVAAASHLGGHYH
# Method in brief: (§1)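 A tag-only sample was pooled with DNA-barcoded human transcription factors that had been expressed in yeast as GST fusions and captured on glutathione beads. The pools were incubated for 30 min at room temperature with 200 nmole of a random double-stranded 16-mer DNA library in Tris/NaCl/DTT/glycerol buffer, then washed, crosslinked with 0.1% formaldehyde, proximity-ligated (BsaI/T4 ligase, 1 h, 37 °C), PCR-amplified and sequenced on an Illumina NextSeq500. Binding signal is each hexamer's read frequency for a factor divided by its frequency for the tag-only sample.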
# [2] = target: ETV5 (Homo sapiens, UniProt P41161 1-510); details: protein: recombinant; tags: N-terminal GST; dsDNA, one strand shown
# Method in brief: as §1
# [3] = target: HSF1 (Homo sapiens, UniProt Q00613 1-529); details: protein: recombinant; tags: N-terminal GST; chain copies: 3; dsDNA, one strand shown
# Method in brief: as §1
# [4] = target: T2, SPIC (Homo sapiens, UniProt Q8N5J4 1-248); details: protein: recombinant; tags: N-terminal GST; dsDNA, one strand shown
# T2 sequence: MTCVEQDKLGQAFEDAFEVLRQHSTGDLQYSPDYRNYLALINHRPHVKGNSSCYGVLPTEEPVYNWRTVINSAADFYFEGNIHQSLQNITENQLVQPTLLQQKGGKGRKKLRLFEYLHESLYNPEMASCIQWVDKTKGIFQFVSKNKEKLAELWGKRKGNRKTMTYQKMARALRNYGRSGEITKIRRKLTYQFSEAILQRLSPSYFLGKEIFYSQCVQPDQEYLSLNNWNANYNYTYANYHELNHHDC
# Method in brief: as §1
# [5] = target: ELF4 (Homo sapiens, UniProt Q99607 1-663); details: protein: recombinant; tags: N-terminal GST; dsDNA, one strand shown
# Method in brief: as §1
# [6] = target: T3, ELK4 (Homo sapiens, UniProt P28324-2 1-405); details: protein: recombinant; tags: N-terminal GST; dsDNA, one strand shown
# T3 sequence: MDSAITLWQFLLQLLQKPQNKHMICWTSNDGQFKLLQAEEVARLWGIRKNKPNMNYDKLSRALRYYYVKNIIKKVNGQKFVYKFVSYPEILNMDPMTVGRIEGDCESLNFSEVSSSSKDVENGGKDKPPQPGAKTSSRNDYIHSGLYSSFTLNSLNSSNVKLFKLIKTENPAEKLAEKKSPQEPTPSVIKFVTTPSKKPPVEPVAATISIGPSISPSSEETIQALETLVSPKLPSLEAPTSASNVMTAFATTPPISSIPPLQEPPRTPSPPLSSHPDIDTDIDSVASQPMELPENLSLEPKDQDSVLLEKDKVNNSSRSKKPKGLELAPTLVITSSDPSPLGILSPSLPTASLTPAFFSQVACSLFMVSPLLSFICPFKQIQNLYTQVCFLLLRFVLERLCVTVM
# Method in brief: as §1
# [7] = target: T4, ETV2 (Homo sapiens, UniProt O00321 1-342); details: protein: recombinant; tags: N-terminal GST; dsDNA, one strand shown
# T4 sequence: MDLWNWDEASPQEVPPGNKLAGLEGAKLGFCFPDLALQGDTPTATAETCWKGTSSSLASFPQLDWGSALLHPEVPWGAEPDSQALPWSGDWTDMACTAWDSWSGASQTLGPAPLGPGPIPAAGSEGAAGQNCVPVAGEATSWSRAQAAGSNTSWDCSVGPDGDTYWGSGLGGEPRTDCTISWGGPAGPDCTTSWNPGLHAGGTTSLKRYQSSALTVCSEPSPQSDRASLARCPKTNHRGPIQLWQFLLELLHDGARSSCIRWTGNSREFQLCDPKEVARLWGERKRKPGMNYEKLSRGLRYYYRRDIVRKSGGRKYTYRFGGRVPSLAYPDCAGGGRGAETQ
# Method in brief: as §1
# [8] = target: T5, ELF3 (Homo sapiens, UniProt P78545 1-371); details: protein: recombinant; tags: N-terminal GST; dsDNA, one strand shown
# T5 sequence: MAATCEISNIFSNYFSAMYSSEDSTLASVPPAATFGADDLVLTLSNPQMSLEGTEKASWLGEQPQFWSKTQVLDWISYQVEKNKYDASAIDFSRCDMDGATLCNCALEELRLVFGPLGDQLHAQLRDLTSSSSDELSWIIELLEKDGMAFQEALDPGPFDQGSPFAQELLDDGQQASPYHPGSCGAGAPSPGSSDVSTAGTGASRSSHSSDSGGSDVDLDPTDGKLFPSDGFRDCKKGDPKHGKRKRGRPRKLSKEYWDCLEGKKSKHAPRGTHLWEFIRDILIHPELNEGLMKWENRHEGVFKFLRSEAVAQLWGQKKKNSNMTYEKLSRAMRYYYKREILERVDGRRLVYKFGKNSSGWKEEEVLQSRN
# Method in brief: as §1
# [9] = target: CRX (Homo sapiens, UniProt O43186 1-299); details: protein: recombinant; tags: N-terminal GST; dsDNA, one strand shown
# Method in brief: as §1
# [10] = target: ETV1 (Homo sapiens, UniProt P50549 1-477); details: protein: recombinant; tags: N-terminal GST; dsDNA, one strand shown
# Method in brief: as §1
# Chain of ETV5 (P41161 whole entry): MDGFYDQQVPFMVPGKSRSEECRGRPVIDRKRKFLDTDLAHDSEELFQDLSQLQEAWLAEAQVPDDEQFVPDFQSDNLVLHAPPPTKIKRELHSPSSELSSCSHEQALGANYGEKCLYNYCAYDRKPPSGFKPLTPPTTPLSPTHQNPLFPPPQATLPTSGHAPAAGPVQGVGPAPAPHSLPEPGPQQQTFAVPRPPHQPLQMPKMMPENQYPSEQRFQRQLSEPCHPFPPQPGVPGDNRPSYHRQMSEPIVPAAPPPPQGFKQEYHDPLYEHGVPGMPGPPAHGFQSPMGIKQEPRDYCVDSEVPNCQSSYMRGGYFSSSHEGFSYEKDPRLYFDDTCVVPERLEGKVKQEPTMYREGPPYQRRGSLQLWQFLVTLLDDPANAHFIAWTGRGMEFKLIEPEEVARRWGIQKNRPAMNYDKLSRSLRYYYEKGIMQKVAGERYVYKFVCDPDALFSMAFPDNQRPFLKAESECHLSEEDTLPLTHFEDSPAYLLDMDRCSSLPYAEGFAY
# Chain of CRX (O43186 whole entry): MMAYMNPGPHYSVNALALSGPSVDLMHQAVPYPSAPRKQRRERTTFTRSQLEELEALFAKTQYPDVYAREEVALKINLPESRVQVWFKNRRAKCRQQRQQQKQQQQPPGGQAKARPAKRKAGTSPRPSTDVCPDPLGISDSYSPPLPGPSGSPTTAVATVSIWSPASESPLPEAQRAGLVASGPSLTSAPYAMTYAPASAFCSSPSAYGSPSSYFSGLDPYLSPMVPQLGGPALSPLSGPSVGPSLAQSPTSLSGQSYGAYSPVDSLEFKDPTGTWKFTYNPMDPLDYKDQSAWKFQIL
# Chain of ETV1 (P50549 whole entry): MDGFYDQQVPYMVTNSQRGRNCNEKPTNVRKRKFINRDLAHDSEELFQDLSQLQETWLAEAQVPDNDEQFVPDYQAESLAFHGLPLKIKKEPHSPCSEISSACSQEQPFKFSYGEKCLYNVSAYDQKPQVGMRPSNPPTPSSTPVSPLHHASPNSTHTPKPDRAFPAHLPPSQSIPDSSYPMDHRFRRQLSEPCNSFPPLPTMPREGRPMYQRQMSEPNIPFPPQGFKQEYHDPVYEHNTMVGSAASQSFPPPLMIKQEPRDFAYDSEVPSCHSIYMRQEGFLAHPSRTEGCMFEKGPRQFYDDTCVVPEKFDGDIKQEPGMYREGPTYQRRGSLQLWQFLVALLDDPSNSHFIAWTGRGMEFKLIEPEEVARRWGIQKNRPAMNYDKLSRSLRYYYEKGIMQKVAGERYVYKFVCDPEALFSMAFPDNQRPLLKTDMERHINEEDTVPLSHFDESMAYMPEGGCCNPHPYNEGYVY
# Chain of HSF1 (Q00613 whole entry): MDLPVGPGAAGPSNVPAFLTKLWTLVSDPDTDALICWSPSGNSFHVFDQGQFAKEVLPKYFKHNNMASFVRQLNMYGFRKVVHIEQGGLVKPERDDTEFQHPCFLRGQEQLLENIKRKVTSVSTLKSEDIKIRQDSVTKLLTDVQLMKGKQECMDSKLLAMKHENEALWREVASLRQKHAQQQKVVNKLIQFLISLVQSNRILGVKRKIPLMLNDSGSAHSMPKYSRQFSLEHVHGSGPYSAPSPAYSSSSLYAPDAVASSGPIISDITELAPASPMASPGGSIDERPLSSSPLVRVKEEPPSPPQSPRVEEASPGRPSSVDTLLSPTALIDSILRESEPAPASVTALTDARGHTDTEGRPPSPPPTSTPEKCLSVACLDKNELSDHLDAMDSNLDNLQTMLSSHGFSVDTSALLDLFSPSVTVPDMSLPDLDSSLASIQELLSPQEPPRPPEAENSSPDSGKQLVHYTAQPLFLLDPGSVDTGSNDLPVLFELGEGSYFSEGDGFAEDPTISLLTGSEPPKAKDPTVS
# Chain of ELF4 (Q99607 whole entry): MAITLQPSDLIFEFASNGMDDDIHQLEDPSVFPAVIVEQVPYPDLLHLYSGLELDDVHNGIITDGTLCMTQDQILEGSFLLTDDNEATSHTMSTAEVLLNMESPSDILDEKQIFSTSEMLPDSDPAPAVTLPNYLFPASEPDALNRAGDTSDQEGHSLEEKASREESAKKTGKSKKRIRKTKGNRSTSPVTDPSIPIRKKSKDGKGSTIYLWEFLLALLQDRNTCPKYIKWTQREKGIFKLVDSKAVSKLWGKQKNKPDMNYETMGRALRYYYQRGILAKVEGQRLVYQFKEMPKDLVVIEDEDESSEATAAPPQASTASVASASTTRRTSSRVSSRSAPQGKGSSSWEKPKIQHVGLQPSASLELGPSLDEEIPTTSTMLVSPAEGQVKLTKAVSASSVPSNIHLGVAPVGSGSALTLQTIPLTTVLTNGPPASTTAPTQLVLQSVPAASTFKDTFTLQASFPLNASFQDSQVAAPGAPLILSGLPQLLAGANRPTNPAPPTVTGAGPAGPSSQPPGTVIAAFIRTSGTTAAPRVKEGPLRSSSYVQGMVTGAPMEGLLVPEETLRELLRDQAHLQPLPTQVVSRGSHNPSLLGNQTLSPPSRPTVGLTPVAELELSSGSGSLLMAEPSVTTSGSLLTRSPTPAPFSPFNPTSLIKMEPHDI
sequence,measurement,setting,value
CTTACT,binding signal,[1],"1.17 fold enrichment (6-mer frequency, TF over GST control)"
same,binding signal,[2],"1.28 fold enrichment (6-mer frequency, TF over GST control)"
same,binding signal,[3],"1.34 fold enrichment (6-mer frequency, TF over GST control)"
same,binding signal,[4],"1.1 fold enrichment (6-mer frequency, TF over GST control)"
same,binding signal,[5],"1.36 fold enrichment (6-mer frequency, TF over GST control)"
same,binding signal,[6],"1.12 fold enrichment (6-mer frequency, TF over GST control)"
same,binding signal,[7],"1.39 fold enrichment (6-mer frequency, TF over GST control)"
same,binding signal,[8],"1.24 fold enrichment (6-mer frequency, TF over GST control)"
same,binding signal,[9],"1.58 fold enrichment (6-mer frequency, TF over GST control)"
same,binding signal,[10],"1.23 fold enrichment (6-mer frequency, TF over GST control)"
